# Source: PubChem BioAssay (EPA / NIEHS)
# The source made the active and inactive calls. Rule for the calls: active = hit-call score of the fitted dose curve at least 0.9, where 1 is the maximum; inactive = score below 0.9.
# Experiments:
# [1] = ATG_CRE_CIS: Attagene CIS-FACTORIAL HepG2 Assay for human cAMP Responsive Element (CRE) binding protein 3 (AID 2282926); details: HepG2 CRE cis-reporter, Attagene multiplexed mRNA; actives raise or lower the signal
# Method in brief: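 Multiplexed transcription-unit reporters transfected into HepG2; 24 h dosing; RT-PCR/capillary electrophoresis fluorescence read-out; bidirectional fit vs DMSO.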
# [2] = molecular target: CCAAT/enhancer-binding protein beta (Homo sapiens) (UniProt P17676); experiment: ATG_C_EBP_CIS: Attagene CIS-FACTORIAL HepG2 Assay for human CCAAT/Enhancer Binding Protein (C/EBP) beta (AID 2282927); details: HepG2 Attagene cis-factorial transcription factor reporter; actives raise or lower the signal
# Method in brief: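 Endogenous transcription factor activity in human liver HepG2 cells is inferred from induction of a CEBPB-linked reporter mRNA. Exposure lasts 24 h; activity is fitted in both directions relative to DMSO.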
# [3] = ATG_CMV_CIS: Attagene CIS-FACTORIAL HepG2 Assay for human CMV (Internal Marker) (AID 2282928); details: HepG2 CMV promoter reporter, transcription factor profiling; actives raise or lower the signal;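 note: endpoint acts as a background internal control marker rather than a target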
# Method in brief: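 Endogenous transcription factor activity read in HepG2 via transfected cis-promoter reporter units. After 24 h dosing, reporter mRNA measured by RT-PCR/capillary electrophoresis; gain or loss of signal fit relative to DMSO.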
# [4] = ATG_DR4_LXR_CIS: Attagene CIS-FACTORIAL HepG2 Assay for human Liver X Receptor (LXR), DR4 submotif (AID 2282929); details: HepG2 Attagene DR4 cis-reporter, mRNA transcription; actives raise or lower the signal
# Method in brief: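 DR4 cis-reporter in HepG2, 24 h exposure. Detection: RT-PCR, 6-FAM labelling, CE fragment analysis. Endpoint fitted bidirectionally, DMSO = baseline.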
# [5] = molecular target: Aryl hydrocarbon receptor (Homo sapiens) (UniProt P35869); experiment: ATG_Ahr_CIS: Attagene CIS-FACTORIAL HepG2 Assay for human Aryl Hydrocarbon Receptor (Ahr) (AID 2282930); details: HepG2 AhR cis-factorial reporter transcription; actives raise or lower the signal
# Method in brief: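 Transient MRTU transfection of HepG2 → 24 h compound exposure → total RNA, oligo(dT) RT → PCR, 6-FAM extension, HpaI cut → CE fluorescence. DMSO = baseline; bidirectional curve fit.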
# [6] = ATG_AP_1_CIS: Attagene CIS-FACTORIAL HepG2 Assay for human Activator Protein 1 (AP-1) (AID 2282931); details: HepG2 Attagene cis-factorial AP-1 reporter mRNA; actives raise or lower the signal
# Method in brief: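 Cis-regulated reporter units transiently expressed in HepG2 report endogenous transcription-factor activity. Signal: reporter mRNA at 24 h, via RT-PCR and fluorescent capillary electrophoresis. Endpoint derived by bidirectional fitting, DMSO as negative control.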
# [7] = ATG_AP_2_CIS: Attagene CIS-FACTORIAL HepG2 Assay for human Activator Protein 2 (AP-2) (AID 2282932); details: HepG2 AP-2 cis-reporter, Attagene transcription factor profiling; actives raise or lower the signal
# Method in brief: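 HepG2, transient MRTU transfection, cis-regulated reporters; 24 h compound exposure; RNA isolated, RT-PCR, 6-FAM labelling, HpaI digest, CE fluorescence. DMSO = negative control/baseline, bidirectional fit.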
# [8] = molecular target: Transcription factor E2F1 (Homo sapiens) (UniProt Q01094); experiment: ATG_E2F_CIS: Attagene CIS-FACTORIAL HepG2 Assay for human E2F Transcription Factor 1 (AID 2282935); details: HepG2 Attagene cis-reporter, E2F reporter RNA transcripts; actives raise or lower the signal
# Method in brief: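 Cis-element reporter mRNA induction in transiently transfected HepG2, 24 h exposure. Activity fitted in both directions relative to DMSO negative control.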
# [9] = ATG_E_Box_CIS: Attagene CIS-FACTORIAL HepG2 Assay for human Enhancer Box (E-box) (AID 2282936); details: HepG2 E-box cis-reporter transcription, actives raise or lower the signal
# Method in brief: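 Cells: HepG2 (human liver), transient MRTU transfection. Exposure 24 h. RNA → oligo(dT) RT → PCR → 6-FAM label → HpaI → CE. Activity fitted both directions relative to DMSO.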
# [10] = ATG_M_61_CIS: Attagene CIS-FACTORIAL HepG2 Assay for M61 Transcription Factor (Internal Marker) (AID 2282937); details: HepG2 Attagene CIS-FACTORIAL M61 internal marker reporter; actives raise or lower the signal
# Method in brief: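 Background-control endpoint: HepG2 cells with cis-regulated reporter constructs, 24 h exposure, reporter mRNA detected via fluorescent primer extension and capillary electrophoresis; values from bidirectional fitting with DMSO baseline.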
# [11] = ATG_EGR_CIS: Attagene CIS-FACTORIAL HepG2 Assay for human Early Growth Response 1 (EGR1) (AID 2282938); details: HepG2 Attagene CIS-FACTORIAL EGR reporter mRNA; actives raise or lower the signal
# Method in brief: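 Endpoint derived by bidirectional fitting versus DMSO vehicle. Method: cis-promoter reporter units transfected into HepG2, 24 h dosing, RNA isolation, RT-PCR with 6-FAM primer extension and HpaI digestion, then capillary electrophoresis fluorescence detection.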
# [12] = ATG_Ets_CIS: Attagene CIS-FACTORIAL HepG2 Assay for human Erythroblast Transformation Specific (ETS) (AID 2282941); details: HepG2 ETS cis-reporter transcription, actives raise or lower the signal
# Method in brief: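 Steps: transfect HepG2 with multiple reporter units; treat compound 24 h; isolate RNA, DNase-treat, reverse-transcribe; PCR-amplify, label with 6-FAM, digest with HpaI; separate by capillary electrophoresis. Activity fitted both directions versus DMSO.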
# [13] = molecular target: Hepatocyte nuclear factor 3-beta (Homo sapiens) (UniProt Q9Y261); experiment: ATG_FoxA2_CIS: Attagene CIS-FACTORIAL HepG2 Assay for human Forkhead box A2 (FOXA2) (AID 2282942); details: HepG2 cis-reporter transcription factor activity, 24 h; actives raise or lower the signal
# Method in brief: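 Measured: reporter mRNA induction or loss in HepG2 transiently carrying multiple cis-regulated reporter units, 24 h after dosing. Quantified by RT-PCR plus capillary electrophoresis, normalised to DMSO.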
# [14] = ATG_FoxO_CIS: Attagene CIS-FACTORIAL HepG2 Assay for human Forkhead box O (FoxO) (AID 2282943); details: HepG2 Attagene cis-reporter, FoxO element, mRNA; actives raise or lower the signal
# Method in brief: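 HepG2, transient MRTU transfection (cis element, endogenous TFs). Dose 24 h. TriZol RNA → oligo(dT) RT → PCR → 6-FAM primer extension → HpaI cut → CE. Gain/loss vs DMSO.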
# [15] = ATG_GATA_CIS: Attagene CIS-FACTORIAL HepG2 Assay for human GATA Binding Protein (AID 2282944); details: HepG2 GATA cis-element reporter, Attagene multiplex mRNA; actives raise or lower the signal
# Method in brief: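 Transfected cis-reporter HepG2 cells were treated with chemicals for 24 hours. Total RNA was then converted to cDNA, amplified with reporter-specific primers and analysed by fluorescent capillary electrophoresis, using DMSO-treated wells as baseline.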
# [16] = ATG_GLI_CIS: Attagene CIS-FACTORIAL HepG2 Assay for human Zinc Finger Protein GLI1 (AID 2282945); details: HepG2, Attagene cis-factorial reporter mRNA, GLI element; actives raise or lower the signal
# Method in brief: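 Bidirectional curve fits relative to DMSO, using reporter mRNA levels from RT-PCR plus capillary electrophoresis. Cells were HepG2 transiently carrying cis-regulated reporter constructs, harvested 24 h after dosing.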
# [17] = ATG_BRE_CIS: Attagene CIS-FACTORIAL HepG2 Assay for human Bone Morphogenetic Protein (BMP) Response Element (BRE) (AID 2282933); details: HepG2 BMP response element reporter, Attagene transcription factor profiling; actives raise or lower the signal
# Method in brief: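 A HepG2 multiplex reporter system measured inducible reporter mRNA 24 h post-dosing. Detection: RT-PCR, 6-FAM primer extension, HpaI digestion, capillary electrophoresis. Activity fitted bidirectionally relative to DMSO.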
# [18] = ATG_M_19_CIS: Attagene CIS-FACTORIAL HepG2 Assay for M19 Transcription Factor (Internal Marker) (AID 2282939); details: HepG2 Attagene CIS-FACTORIAL M19 internal marker reporter; actives raise or lower the signal
# Method in brief: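 Chemical-treated HepG2 (24 h) with MRTU constructs; reporter transcripts detected by fluorescent RT-PCR fragment analysis on capillary electrophoresis. Internal background marker, DMSO as baseline.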
# [19] = ATG_ERE_CIS: Attagene CIS-FACTORIAL HepG2 Assay for Estrogen Response Element (ERE) (AID 2282940); details: HepG2 ERE cis-reporter, Attagene RNA transcript; actives raise or lower the signal
# Method in brief: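 Human liver cells (HepG2) bearing transiently transfected, promoter-regulated reporter units were exposed 24 h. Reporter mRNA induction was detected by capillary electrophoresis of labelled RT-PCR products and fitted bidirectionally to DMSO.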
# [20] = molecular target: Retinoic acid receptor alpha (Homo sapiens) (UniProt P10276); experiment: ATG_DR5_RAR_CIS: Attagene CIS-FACTORIAL HepG2 Assay for human Retinoic Acid Receptor Alpha (RARE), DR5 submotif (AID 2282934); details: HepG2 Attagene cis-factorial RARE DR5 reporter, mRNA; actives raise or lower the signal
# Method in brief: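 Transient MRTU transfection of HepG2; 24 h compound treatment; TriZol RNA, oligo(dT) RT, PCR, FAM labelling, capillary electrophoresis. Bidirectional fit vs DMSO. Endogenous TF activity at DR5 RARE.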
# Sequence of CCAAT/enhancer-binding protein beta (Homo sapiens) (P17676 whole entry, looked up): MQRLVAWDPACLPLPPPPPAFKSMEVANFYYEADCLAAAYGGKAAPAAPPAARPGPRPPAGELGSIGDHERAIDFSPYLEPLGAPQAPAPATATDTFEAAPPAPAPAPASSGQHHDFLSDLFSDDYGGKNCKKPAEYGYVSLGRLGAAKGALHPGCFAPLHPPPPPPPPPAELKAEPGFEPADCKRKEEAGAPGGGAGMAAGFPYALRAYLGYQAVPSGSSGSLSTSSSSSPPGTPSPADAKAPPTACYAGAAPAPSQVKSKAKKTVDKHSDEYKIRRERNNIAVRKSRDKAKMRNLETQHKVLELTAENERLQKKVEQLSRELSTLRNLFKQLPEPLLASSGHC
# Sequence of Hepatocyte nuclear factor 3-beta (Homo sapiens) (Q9Y261 whole entry, looked up): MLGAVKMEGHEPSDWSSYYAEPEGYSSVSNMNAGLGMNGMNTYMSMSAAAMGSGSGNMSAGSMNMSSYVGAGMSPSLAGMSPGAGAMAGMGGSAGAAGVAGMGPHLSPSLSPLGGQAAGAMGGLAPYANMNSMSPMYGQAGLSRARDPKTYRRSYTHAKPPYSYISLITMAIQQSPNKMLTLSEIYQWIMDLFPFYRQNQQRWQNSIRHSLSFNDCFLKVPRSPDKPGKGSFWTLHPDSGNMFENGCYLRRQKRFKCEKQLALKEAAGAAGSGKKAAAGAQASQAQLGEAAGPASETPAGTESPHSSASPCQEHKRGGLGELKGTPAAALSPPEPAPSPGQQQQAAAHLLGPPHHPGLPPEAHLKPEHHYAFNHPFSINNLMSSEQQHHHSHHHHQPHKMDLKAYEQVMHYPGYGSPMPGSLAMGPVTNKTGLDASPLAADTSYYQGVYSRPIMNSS
# Sequence of Transcription factor E2F1 (Homo sapiens) (Q01094 whole entry, looked up): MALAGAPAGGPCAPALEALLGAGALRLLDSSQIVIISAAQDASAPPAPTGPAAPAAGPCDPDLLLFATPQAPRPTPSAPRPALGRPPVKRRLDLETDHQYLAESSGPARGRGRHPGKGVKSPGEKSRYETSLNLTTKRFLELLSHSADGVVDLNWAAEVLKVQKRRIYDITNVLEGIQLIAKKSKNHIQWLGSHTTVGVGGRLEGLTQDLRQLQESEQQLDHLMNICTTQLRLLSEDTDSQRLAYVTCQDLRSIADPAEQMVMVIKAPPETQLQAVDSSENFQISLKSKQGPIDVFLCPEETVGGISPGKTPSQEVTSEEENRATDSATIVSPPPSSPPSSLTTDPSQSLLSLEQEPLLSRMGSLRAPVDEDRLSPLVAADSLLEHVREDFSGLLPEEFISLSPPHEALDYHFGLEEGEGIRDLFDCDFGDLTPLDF
# Sequence of Aryl hydrocarbon receptor (Homo sapiens) (P35869 whole entry, looked up): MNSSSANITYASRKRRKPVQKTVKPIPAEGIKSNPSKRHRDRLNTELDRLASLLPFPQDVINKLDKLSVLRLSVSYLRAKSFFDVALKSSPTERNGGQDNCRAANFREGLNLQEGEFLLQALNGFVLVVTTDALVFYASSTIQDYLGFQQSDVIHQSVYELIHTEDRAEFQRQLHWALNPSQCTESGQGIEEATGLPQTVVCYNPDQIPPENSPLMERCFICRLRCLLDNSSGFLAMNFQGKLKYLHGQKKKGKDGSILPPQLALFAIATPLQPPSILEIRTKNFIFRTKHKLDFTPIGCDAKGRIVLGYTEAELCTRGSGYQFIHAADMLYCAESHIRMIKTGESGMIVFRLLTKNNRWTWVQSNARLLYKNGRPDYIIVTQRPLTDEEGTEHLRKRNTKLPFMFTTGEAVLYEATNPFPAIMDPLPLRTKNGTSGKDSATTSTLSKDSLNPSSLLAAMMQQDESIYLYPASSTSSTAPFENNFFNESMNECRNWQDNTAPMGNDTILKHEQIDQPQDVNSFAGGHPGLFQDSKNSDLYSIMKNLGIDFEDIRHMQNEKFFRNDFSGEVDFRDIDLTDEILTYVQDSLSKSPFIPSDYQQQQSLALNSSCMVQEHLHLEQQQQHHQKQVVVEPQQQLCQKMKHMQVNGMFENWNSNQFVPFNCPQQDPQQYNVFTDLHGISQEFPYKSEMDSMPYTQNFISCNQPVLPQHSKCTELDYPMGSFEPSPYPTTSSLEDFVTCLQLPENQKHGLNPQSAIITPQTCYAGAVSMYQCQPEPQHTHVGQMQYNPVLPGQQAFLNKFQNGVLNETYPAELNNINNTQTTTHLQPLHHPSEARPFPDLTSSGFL
# Sequence of Retinoic acid receptor alpha (Homo sapiens) (P10276 whole entry, looked up): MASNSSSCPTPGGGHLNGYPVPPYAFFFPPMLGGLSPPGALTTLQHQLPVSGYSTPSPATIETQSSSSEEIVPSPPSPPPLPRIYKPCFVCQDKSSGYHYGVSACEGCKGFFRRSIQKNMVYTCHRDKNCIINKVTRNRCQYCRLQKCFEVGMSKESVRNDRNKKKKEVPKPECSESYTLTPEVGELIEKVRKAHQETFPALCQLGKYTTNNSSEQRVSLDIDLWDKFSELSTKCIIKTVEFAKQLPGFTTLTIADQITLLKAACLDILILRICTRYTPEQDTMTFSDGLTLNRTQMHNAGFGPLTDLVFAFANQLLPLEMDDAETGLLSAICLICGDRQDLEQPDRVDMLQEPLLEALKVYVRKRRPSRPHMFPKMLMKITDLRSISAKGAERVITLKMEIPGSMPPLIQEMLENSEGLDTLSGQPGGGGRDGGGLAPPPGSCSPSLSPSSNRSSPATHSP
structure (smiles),measurement,setting,value
CCCCCCCCCCCCCC(=O)O,outcome,[1],inactive
same,outcome,[2],inactive
same,outcome,[3],inactive
same,outcome,[4],inactive
same,outcome,[5],inactive
same,outcome,[6],inactive
same,outcome,[7],inactive
same,outcome,[8],inactive
same,outcome,[9],inactive
same,outcome,[10],inactive
same,outcome,[11],inactive
same,outcome,[12],inactive
same,outcome,[13],inactive
same,outcome,[14],inactive
same,outcome,[15],inactive
same,outcome,[16],inactive
ClCCCl,outcome,[1],inactive
same,outcome,[2],inactive
same,outcome,[3],inactive
same,outcome,[4],inactive
same,outcome,[5],inactive
same,outcome,[6],inactive
same,outcome,[7],inactive
same,outcome,[17],inactive
same,outcome,[8],inactive
same,outcome,[10],inactive
same,outcome,[11],inactive
same,outcome,[18],inactive
same,outcome,[19],inactive
same,outcome,[12],inactive
same,outcome,[13],inactive
same,outcome,[14],inactive
same,outcome,[15],inactive
same,outcome,[16],inactive
CC(=O)OCCOC(C)=O,outcome,[1],inactive
same,outcome,[2],inactive
same,outcome,[3],inactive
same,outcome,[4],inactive
same,outcome,[5],inactive
same,outcome,[6],inactive
same,outcome,[7],inactive
same,outcome,[17],inactive
same,outcome,[8],inactive
same,outcome,[9],inactive
same,outcome,[11],inactive
same,outcome,[19],inactive
same,outcome,[12],inactive
same,outcome,[13],inactive
same,outcome,[14],inactive
same,outcome,[15],inactive
same,outcome,[16],inactive
O=C1CCCCCCCCCCOCCCCO1,outcome,[1],inactive
same,outcome,[2],inactive
same,outcome,[3],inactive
same,AC50,[4],74.1 µM (active)
same,outcome,[5],inactive
same,outcome,[6],inactive
same,outcome,[7],inactive
same,outcome,[20],inactive
same,outcome,[8],inactive
same,outcome,[9],inactive
same,outcome,[10],inactive
same,outcome,[11],inactive
same,outcome,[18],inactive
same,outcome,[12],inactive
same,outcome,[13],inactive
same,outcome,[14],inactive
same,outcome,[15],inactive
same,outcome,[16],inactive
CC1(C)[C@@H]2CC[C@@]1(C)[C@H](O)C2,outcome,[1],inactive
same,outcome,[2],inactive
same,outcome,[3],inactive
same,outcome,[4],inactive
same,outcome,[5],inactive
same,outcome,[6],inactive
same,outcome,[7],inactive
same,outcome,[8],inactive
same,outcome,[9],inactive
same,outcome,[10],inactive
same,outcome,[11],inactive
same,outcome,[18],inactive
same,outcome,[12],inactive
same,outcome,[13],inactive
same,outcome,[14],inactive
same,outcome,[15],inactive
same,outcome,[16],inactive
CC(=O)[C@H]1CC[C@H]2[C@@H]3CC=C4C[C@@H](O)CC[C@]4(C)[C@H]3CC[C@]12C,outcome,[1],inactive
same,outcome,[2],inactive
same,outcome,[3],inactive
same,outcome,[4],inactive
same,outcome,[5],inactive
same,outcome,[6],inactive
same,outcome,[7],inactive
same,outcome,[8],inactive
same,outcome,[9],inactive
same,outcome,[10],inactive
same,outcome,[11],inactive
same,AC50,[19],2.32 µM (active)
same,outcome,[12],inactive
same,outcome,[13],inactive
same,outcome,[14],inactive
same,outcome,[15],inactive
same,outcome,[16],inactive
CCc1ccc(C=O)cc1,outcome,[1],inactive
same,outcome,[2],inactive
same,outcome,[3],inactive
same,outcome,[4],inactive
same,outcome,[5],inactive
same,outcome,[6],inactive
same,outcome,[7],inactive
same,outcome,[17],inactive
same,outcome,[8],inactive
same,outcome,[10],inactive
same,outcome,[11],inactive
same,outcome,[18],inactive
same,outcome,[12],inactive
same,outcome,[13],inactive
same,outcome,[14],inactive
same,outcome,[15],inactive
same,outcome,[16],inactive
CN(C)c1ccc(O)c2c1C[C@H]1C[C@H]3[C@H](N(C)C)C(=O)C(C(N)=O)=C(O)[C@@]3(O)C(=O)C1=C2O,outcome,[1],inactive
same,outcome,[2],inactive
same,outcome,[3],inactive
same,outcome,[4],inactive
same,outcome,[5],inactive
same,outcome,[6],inactive
same,outcome,[7],inactive
same,outcome,[17],inactive
same,outcome,[8],inactive
same,outcome,[9],inactive
same,outcome,[11],inactive
same,outcome,[18],inactive
same,outcome,[12],inactive
same,outcome,[13],inactive
same,outcome,[14],inactive
same,outcome,[15],inactive
same,outcome,[16],inactive
